Test results reported in paper PMC5540273 (PLoS ONE, 2017).

Key:
Conditions in all cases: concentration: 1 μM, replicates: in singlicate; n = 1
TIE1 = tested on: TIE1
TIE2 = tested on: T1, TIE2
T1 construct: gene TEK

TLK1 = tested on: TLK1
TLK2 = tested on: TLK2
TNIK = tested on: TNIK
TNK1 = tested on: TNK1
TNK2 = tested on: TNK2
TNNI3K = tested on: TNNI3K
TRKA = tested on: T2, TRKA
T2 construct: gene NTRK1

TRKB = tested on: TRKB
TRKC = tested on: T3, TRKC
T3 construct: gene NTRK3

TRPM6 = tested on: TRPM6
TSSK1B = tested on: TSSK1B
TSSK3 = tested on: TSSK3
TTK = tested on: TTK
TXK = tested on: TXK
[1] = tested on: TYK2(JH1domain-catalytic)
[2] = tested on: TYK2(JH2domain-pseudokinase)
TYRO3 = tested on: TYRO3
ULK1 = tested on: ULK1
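Note: KINOMEscan kinase panel screen.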

Structure (SMILES) | %Inh (TIE1) [%] | %Inh (TIE2) [%] | %Inh (TLK1) [%] | %Inh (TLK2) [%] | %Inh (TNIK) [%] | %Inh (TNK1) [%] | %Inh (TNK2) [%] | %Inh (TNNI3K) [%] | %Inh (TRKA) [%] | %Inh (TRKB) [%] | %Inh (TRKC) [%] | %Inh (TRPM6) [%] | %Inh (TSSK1B) [%] | %Inh (TSSK3) [%] | %Inh (TTK) [%] | %Inh (TXK) [%] | %Inh [1] [%] | %Inh [2] [%] | %Inh (TYRO3) [%] | %Inh (ULK1) [%]
c1ccc(-c2ccc3c(-c4ccnc(Nc5ccc6c(c5)OCCO6)n4)cnn3n2)cc1 [GW818941] | 22 | 8 | 0 | 0 | 1 | 0 | 12 | 17 | 34 | 0 | 0 | 25 | 32 | 18 | 36 | 13 | 8 | 5 | 0 | 15
Nc1nc(-c2cccnc2)c(-c2ccnc3ccccc23)s1 [GW684083] | 6 | 0 | 0 | 0 | 81 | 0 | 18 | 0 | 59 | 39 | 25 | 14 | 0 | 9 | 0 | 0 | 41 | 62 | 0 | 5
Cc1ccc(O)cc1Nc1cc(C(F)(F)F)nc2ccc(-c3ccncc3)cc12 [GW630823] | 0 | 3 | 21 | 0 | 1 | 0 | 17 | 14 | 0 | 0 | 0 | 0 | 0 | 0 | 3 | 10 | 0 | 0 | 36 | 0
CCCc1ccc(S(=O)(=O)NC2CCN(c3ccnc(Nc4ccc(OC)cc4)n3)C2)cc1 (centres unmarked) [GSK1379737] | 34 | 0 | 0 | 0 | 0 | 0 | 11 | 6 | 0 | 23 | 36 | 0 | 0 | 5 | 0 | 6 | 53 | 46 | 0 | 99.6
Nc1nc(-c2ccc3c(N)n[nH]c3c2)cc(N2CCCCC2)n1 [GSK2228768] | 6 | 0 | 0 | 0 | 0 | 0 | 13 | 0 | 0 | 0 | 0 | 10 | 0 | 3 | 0 | 0 | 0 | 5 | 0 | 10
COC(=O)c1cccc(NC(=O)NCCNc2ccnc(Nc3ccc(F)cc3)n2)c1 [GSK1379883] | 0 | 0 | 1 | 0 | 0 | 0 | 14 | 0 | 19 | 0 | 12 | 0 | 0 | 23 | 0 | 0 | 11 | 20 | 0 | 0
Clc1cc(Nc2ncnc3cc[nH]c23)ccc1OCc1ccccn1 | 10 | 23 | 26 | 4 | 22 | 0 | 5 | 2 | 2 | 12 | 0 | 0 | 44 | 0 | 19 | 11 | 8 | 28 | 0 | 9
Oc1ccc2ncnc(Nc3ccc(OCc4ccccc4)cc3)c2c1 [GI262866] | 19 | 0 | 0 | 0 | 0 | 0 | 4 | 77 | 0 | 0 | 0 | 0 | 0 | 18 | 13 | 37 | 19 | 0 | 0 | 14
Cl.c1ccc(Cn2ccc3cc(Nc4ncnc5ccccc45)ccc32)cc1 [GW275568] | 0 | 0 | 19 | 0 | 0 | 0 | 12 | 18 | 5 | 0 | 0 | 32 | 0 | 13 | 9 | 14 | 0 | 0 | 0 | 1
Cc1ccc(NC(=O)c2cccc(C#N)c2)cc1-c1ccc(C(=O)Nc2ccncc2)cc1 [GSK1398463] | 11 | 21 | 0 | 0 | 13 | 16 | 21 | 29 | 0 | 0 | 7 | 0 | 0 | 0 | 43 | 0 | 8 | 13 | 0 | 42
CN1c2ccc(-c3ccc(C(=O)NCCO)cc3)cc2-c2[nH]ncc2S1(=O)=O | 0 | 3 | 22 | 30 | 43 | 52 | 10 | 3 | 0 | 0 | 0 | 2 | 0 | 0 | 10 | 0 | 51 | 89 | 25 | 0
CS(=O)(=O)CCNCc1nc(-c2ccc3ncnc(Nc4ccc(OCc5cccc(F)c5)c(Cl)c4)c3c2)cs1.Cl [GW583340] | 0 | 0 | 22 | 0 | 0 | 0 | 6 | 0 | 0 | 0 | 0 | 37 | 0 | 12 | 0 | 94.7 | 0 | 16 | 0 | 0
Fc1cccc(COc2ccc(Nc3ncnc4cc[nH]c34)cc2Cl)c1 | 0 | 5 | 25 | 12 | 11 | 0 | 27 | 5 | 2 | 17 | 0 | 0 | 0 | 0 | 4 | 0 | 19 | 28 | 19 | 24
COc1ccc(NC(=O)c2ccc(-c3cc(-c4nnc(C)o4)ccc3C)cc2)cc1 [GW595885] | 14 | 0 | 0 | 0 | 0 | 0 | 21 | 0 | 0 | 17 | 20 | 0 | 12 | 44 | 11 | 0 | 12 | 22 | 3 | 6
CCc1nc(-c2cccc(C)c2)c(-c2ccnc(NC(=O)c3ccccc3)c2)s1 | 0 | 0 | 13 | 0 | 62 | 27 | 9 | 0 | 17 | 0 | 15 | 0 | 0 | 1 | 16 | 0 | 24 | 17 | 0 | 1
Cl.O=S(=O)(c1cccc(F)c1)c1ccc(Nc2ncnc3cc(Br)sc23)cc1Cl [GSK306886] | 0 | 0 | 19 | 2 | 0 | 0 | 21 | 23 | 0 | 0 | 0 | 28 | 0 | 10 | 17 | 15 | 4 | 0 | 0 | 0
FC(F)(F)c1cc(Nc2nccc(-c3c(-c4ccc(Cl)cc4)nn4ncccc34)n2)ccc1Cl [GW829351] | 0 | 0 | 0 | 0 | 12 | 21 | 0 | 0 | 0 | 0 | 0 | 0 | 0 | 0 | 0 | 0 | 6 | 0 | 0 | 0
CSc1nn2c(=O)cc(N3CCOCC3)nc2n1Cc1cccc(Cl)c1Cl [GSK2347225] | 14 | 2 | 4 | 0 | 3 | 3 | 24 | 15 | 1 | 0 | 0 | 0 | 26 | 30 | 0 | 0 | 12 | 0 | 5 | 7
Cc1ccc(C)c(NC(=O)NCCNc2ccnc(Nc3ccc(F)cc3)n2)c1 [GSK1379878] | 0 | 0 | 1 | 0 | 0 | 0 | 9 | 0 | 10 | 0 | 15 | 0 | 0 | 22 | 0 | 3 | 26 | 6 | 0 | 0
